Measurements published in publication PMC9911399, “Two distinct binding modes provide the RNA-binding protein RbFox with extraordinary sequence specificity”.
Substitutions are numbered along the chain they refer to; changes in the protein carry UniProt numbers. In all, about 16,000 sequences were measured (“ka relative to ugcaugu”: median about 0.096, highest 2% from about 0.35 on). The full list was thinned out, with the highest values kept by preference.

T1: RBFOX1 RRM RbFoxmut (Fox-RRM*) (Homo sapiens, UniProt Q9NWB1 109-208, R118D;E147R;N151S;E152T)
T1 sequence: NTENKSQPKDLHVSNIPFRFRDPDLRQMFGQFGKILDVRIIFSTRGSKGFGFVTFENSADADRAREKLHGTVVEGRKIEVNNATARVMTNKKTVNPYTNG

B1: UUACGGC (DNA:RNA)
RNA: GGGAGACCGGAAUUCAGAUUGUCCUUACGGCUUAAAUCCCGUCGUAGCCACCA
DNA 1: CAATCTGAATTCCGGTCTCCC
DNA 2: TGGTGGCTACGACGGGATT
B2: UUCGUUU (DNA:RNA)
RNA: B1 RNA with A27C, C28G, G29U, G30U, C31U
DNA 1: CAATCTGAATTCCGGTCTCCC
DNA 2: TGGTGGCTACGACGGGATT
B3: AAGUGAC (DNA:RNA)
RNA: B1 RNA with U25A, U26A, A27G, C28U, G30A
DNA 1: CAATCTGAATTCCGGTCTCCC
DNA 2: TGGTGGCTACGACGGGATT
B4: GAUGAAA (DNA:RNA)
RNA: GGGAGACCGGAAUUCAGAUUGUCCGAUGAAAUUAAAUCCCGUCGUAGCCACCA
DNA 1: CAATCTGAATTCCGGTCTCCC
DNA 2: TGGTGGCTACGACGGGATT
B5: ACAUGUU (DNA:RNA)
RNA: B1 RNA with U25A, U26C, C28U, G30U, C31U
DNA 1: CAATCTGAATTCCGGTCTCCC
DNA 2: TGGTGGCTACGACGGGATT
B6: CCGCCUC (DNA:RNA)
RNA: B1 RNA with U25C, U26C, A27G, G29C, G30U
DNA 1: CAATCTGAATTCCGGTCTCCC
DNA 2: TGGTGGCTACGACGGGATT
B7: GUGAAUC (DNA:RNA)
RNA: B4 RNA with A26U, U27G, G28A, A30U, A31C
DNA 1: CAATCTGAATTCCGGTCTCCC
DNA 2: TGGTGGCTACGACGGGATT
B8: UUGACUG (DNA:RNA)
RNA: B1 RNA with A27G, C28A, G29C, G30U, C31G
DNA 1: CAATCTGAATTCCGGTCTCCC
DNA 2: TGGTGGCTACGACGGGATT
B9: GUGAUUC (DNA:RNA)
RNA: B1 RNA with U25G, A27G, C28A, G29U, G30U
DNA 1: CAATCTGAATTCCGGTCTCCC
DNA 2: TGGTGGCTACGACGGGATT
B10: GUGACUG (DNA:RNA)
RNA: B4 RNA with A26U, U27G, G28A, A29C, A30U, A31G
DNA 1: CAATCTGAATTCCGGTCTCCC
DNA 2: TGGTGGCTACGACGGGATT
B11: GUGACCG (DNA:RNA)
RNA: B4 RNA with A26U, U27G, G28A, A29C, A30C, A31G
DNA 1: CAATCTGAATTCCGGTCTCCC
DNA 2: TGGTGGCTACGACGGGATT
B12: GUCGUGA (DNA:RNA)
RNA: B4 RNA with A26U, U27C, A29U, A30G
DNA 1: CAATCTGAATTCCGGTCTCCC
DNA 2: TGGTGGCTACGACGGGATT
B13: GUGAUCG (DNA:RNA)
RNA: B4 RNA with A26U, U27G, G28A, A29U, A30C, A31G
DNA 1: CAATCTGAATTCCGGTCTCCC
DNA 2: TGGTGGCTACGACGGGATT
B14: GGUGUGA (DNA:RNA)
RNA: B4 RNA with A26G, A29U, A30G
DNA 1: CAATCTGAATTCCGGTCTCCC
DNA 2: TGGTGGCTACGACGGGATT
B15: GUGAUUG (DNA:RNA)
RNA: B4 RNA with A26U, U27G, G28A, A29U, A30U, A31G
DNA 1: CAATCTGAATTCCGGTCTCCC
DNA 2: TGGTGGCTACGACGGGATT
B16: GGUGAUU (DNA:RNA)
RNA: B4 RNA with A26G, A30U, A31U
DNA 1: CAATCTGAATTCCGGTCTCCC
DNA 2: TGGTGGCTACGACGGGATT
B17: GCGUGAA (DNA:RNA)
RNA: B4 RNA with A26C, U27G, G28U, A29G
DNA 1: CAATCTGAATTCCGGTCTCCC
DNA 2: TGGTGGCTACGACGGGATT
B18: GGUGAUG (DNA:RNA)
RNA: B4 RNA with A26G, A30U, A31G
DNA 1: CAATCTGAATTCCGGTCTCCC
DNA 2: TGGTGGCTACGACGGGATT
B19: ACCUAUU (DNA:RNA)
RNA: B4 RNA with G25A, A26C, U27C, G28U, A30U, A31U
DNA 1: CAATCTGAATTCCGGTCTCCC
DNA 2: TGGTGGCTACGACGGGATT
B20: GCUCCGG (DNA:RNA)
RNA: B4 RNA with A26C, G28C, A29C, A30G, A31G
DNA 1: CAATCTGAATTCCGGTCTCCC
DNA 2: TGGTGGCTACGACGGGATT
B21: AUCUGAU (DNA:RNA)
RNA: B1 RNA with U25A, A27C, C28U, G30A, C31U
DNA 1: CAATCTGAATTCCGGTCTCCC
DNA 2: TGGTGGCTACGACGGGATT
B22: UCGGCUA (DNA:RNA)
RNA: B4 RNA with G25U, A26C, U27G, A29C, A30U
DNA 1: CAATCTGAATTCCGGTCTCCC
DNA 2: TGGTGGCTACGACGGGATT
B23: AAGGAAC (DNA:RNA)
RNA: B4 RNA with G25A, U27G, A31C
DNA 1: CAATCTGAATTCCGGTCTCCC
DNA 2: TGGTGGCTACGACGGGATT
B24: GCCACUG (DNA:RNA)
RNA: B4 RNA with A26C, U27C, G28A, A29C, A30U, A31G
DNA 1: CAATCTGAATTCCGGTCTCCC
DNA 2: TGGTGGCTACGACGGGATT
B25: AAGCCCU (DNA:RNA)
RNA: B4 RNA with G25A, U27G, G28C, A29C, A30C, A31U
DNA 1: CAATCTGAATTCCGGTCTCCC
DNA 2: TGGTGGCTACGACGGGATT
B26: CGAACAU (DNA:RNA)
RNA: B4 RNA with G25C, A26G, U27A, G28A, A29C, A31U
DNA 1: CAATCTGAATTCCGGTCTCCC
DNA 2: TGGTGGCTACGACGGGATT
B27: GCCGAGU (DNA:RNA)
RNA: B4 RNA with A26C, U27C, A30G, A31U
DNA 1: CAATCTGAATTCCGGTCTCCC
DNA 2: TGGTGGCTACGACGGGATT
B28: CUUGAUA (DNA:RNA)
RNA: B4 RNA with G25C, A26U, A30U
DNA 1: CAATCTGAATTCCGGTCTCCC
DNA 2: TGGTGGCTACGACGGGATT
B29: AGCGCUC (DNA:RNA)
RNA: B4 RNA with G25A, A26G, U27C, A29C, A30U, A31C
DNA 1: CAATCTGAATTCCGGTCTCCC
DNA 2: TGGTGGCTACGACGGGATT
B30: ACCCAAG (DNA:RNA)
RNA: B4 RNA with G25A, A26C, U27C, G28C, A31G
DNA 1: CAATCTGAATTCCGGTCTCCC
DNA 2: TGGTGGCTACGACGGGATT
B31: GUGAAUG (DNA:RNA)
RNA: B4 RNA with A26U, U27G, G28A, A30U, A31G
DNA 1: CAATCTGAATTCCGGTCTCCC
DNA 2: TGGTGGCTACGACGGGATT
B32: GUGUGAA (DNA:RNA)
RNA: B4 RNA with A26U, U27G, G28U, A29G
DNA 1: CAATCTGAATTCCGGTCTCCC
DNA 2: TGGTGGCTACGACGGGATT
B33: GUGAAUU (DNA:RNA)
RNA: B4 RNA with A26U, U27G, G28A, A30U, A31U
DNA 1: CAATCTGAATTCCGGTCTCCC
DNA 2: TGGTGGCTACGACGGGATT

Target: T1, RBFOX1 RRM RbFoxmut (Fox-RRM*)
Assay: EMSA; HiTS-Eq, 1 nM pool, 10 min; buffer printed only for the single-RNA assays: 10 mM Tris pH 7.5, 150 mM NaCl, 3.4 mM EDTA, 0.001% NP-40, 30 C
Details: tags: His6 N-terminal (pET28a); label: 5' 32P
How it was run: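 A pool of RNA with 7 randomized nucleotides, 5′-radiolabelled and with DNA-annealed flanks, was equilibrated at 1 nM for 10 min in 50 µL with purified RbFox RRM, wild type or mutant, across increasing protein concentrations. Free RNA was separated by 8% native PAGE, excised, reverse-transcribed, barcoded by PCR and sequenced. Relative association constants were obtained from read-count changes of each RNA species versus the control reaction and normalised to the cognate motif.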

| Binder | binding signal |
| --- | --- |
| B1 | 0.0823 KA relative to UGCAUGU |
| B2 | 0.112 KA relative to UGCAUGU |
| B3 | 0.0758 KA relative to UGCAUGU |
| B4 | 0.0758 KA relative to UGCAUGU |
| B5 | 0.127 KA relative to UGCAUGU |
| B6 | 0.0617 KA relative to UGCAUGU |
| B7 | 0.42 KA relative to UGCAUGU |
| B8 | 0.243 KA relative to UGCAUGU |
| B9 | 0.159 KA relative to UGCAUGU |
| B10 | 0.387 KA relative to UGCAUGU |
| B11 | 0.162 KA relative to UGCAUGU |
| B12 | 0.126 KA relative to UGCAUGU |
| B13 | 0.32 KA relative to UGCAUGU |
| B14 | 0.112 KA relative to UGCAUGU |
| B15 | 0.454 KA relative to UGCAUGU |
| B16 | 0.0776 KA relative to UGCAUGU |
| B17 | 0.119 KA relative to UGCAUGU |

| Binder | binding signal |
| --- | --- |
| B18 | 0.412 KA relative to UGCAUGU |
| B19 | 0.107 KA relative to UGCAUGU |
| B20 | 0.0646 KA relative to UGCAUGU |
| B21 | 0.0592 KA relative to UGCAUGU |
| B22 | 0.106 KA relative to UGCAUGU |
| B23 | 0.057 KA relative to UGCAUGU |
| B24 | 0.101 KA relative to UGCAUGU |
| B25 | 0.0868 KA relative to UGCAUGU |
| B26 | 0.0626 KA relative to UGCAUGU |
| B27 | 0.123 KA relative to UGCAUGU |
| B28 | 0.134 KA relative to UGCAUGU |
| B29 | 0.0471 KA relative to UGCAUGU |
| B30 | 0.0886 KA relative to UGCAUGU |
| B31 | 1.45 KA relative to UGCAUGU |
| B32 | 0.132 KA relative to UGCAUGU |
| B33 | 0.118 KA relative to UGCAUGU |
